# Source: PubChem BioAssay (Tox21)
# Records with an inconclusive call do not appear. Unmarked numbers belong to inactive results. Active and inactive are the calls of the source. Calls follow the shape of the full dose curve.
# Biological target: Acetylcholinesterase (Homo sapiens) (UniProt P22303)
# Assay: Acetylcholinesterase (AChE) small molecule antagonists: fluorescence cell-based qHTS assay (AID 1347398); also: nearly all actives have a fitted effect of over 50% in size
# Conditions: SH-SY5Y cells; Potency: AChE activity; outcome: AChE activity; series mostly up to 115 µM; activity change, negative = inhibition: at the top concentration
# Method in brief: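 Fluorimetric cell-based assay: intact SH-SY5Y cells, 30 min compound preincubation at 37 C, acetylthiocholine substrate with thiol probe Thiolite Green, 40 min RT development, fluorescence 490/520 nm.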
# % is scaled to controls: 0 for no effect and ±100 for the full control effect.
# Chain of Acetylcholinesterase (Homo sapiens) (P22303 whole entry, looked up): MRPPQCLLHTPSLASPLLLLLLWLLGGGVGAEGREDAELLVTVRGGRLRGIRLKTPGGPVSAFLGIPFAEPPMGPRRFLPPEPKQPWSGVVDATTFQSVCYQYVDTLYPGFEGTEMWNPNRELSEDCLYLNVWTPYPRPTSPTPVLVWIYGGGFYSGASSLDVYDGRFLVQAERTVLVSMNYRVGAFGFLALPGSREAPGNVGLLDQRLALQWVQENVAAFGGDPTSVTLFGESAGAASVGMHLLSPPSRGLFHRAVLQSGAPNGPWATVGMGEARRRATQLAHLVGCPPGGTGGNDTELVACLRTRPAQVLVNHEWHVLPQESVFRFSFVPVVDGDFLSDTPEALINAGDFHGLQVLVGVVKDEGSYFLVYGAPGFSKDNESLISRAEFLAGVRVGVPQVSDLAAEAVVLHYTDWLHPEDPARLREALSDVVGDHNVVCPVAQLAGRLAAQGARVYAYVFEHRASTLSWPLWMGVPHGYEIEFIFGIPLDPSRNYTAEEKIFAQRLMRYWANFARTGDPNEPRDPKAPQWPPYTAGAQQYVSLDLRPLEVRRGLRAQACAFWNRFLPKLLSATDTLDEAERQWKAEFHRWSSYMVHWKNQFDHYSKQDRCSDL
Structure (SMILES),"activity change, negative = inhibition",Potency
CC(=O)OCC(=O)[C@@]1(O)CC[C@H]2[C@@H]3CCC4=CC(=O)CC[C@]4(C)[C@H]3C(=O)C[C@@]21C,1.99% [at 53.7 µM],–
CO/N=C(/C(=O)N[C@@H]1C(=O)N2C(C(=O)O)=C(COC(N)=O)CS[C@H]12)c1ccco1,3.09%,–
C[C@]1(Cn2ccnn2)[C@H](C(=O)O)N2C(=O)C[C@H]2S1(=O)=O,3.58% [at 53.7 µM],–
CN1CC(=O)N/C1=N/C(=O)Nc1cccc(Cl)c1,3.38% [at 53.7 µM],–
CNC(=S)NN,-2.16%,–
C[C@]12CCC(=O)C=C1CC[C@H]1[C@@H]3CC[C@](O)(C(=O)CO)[C@@]3(C)C[C@H](O)[C@@]12F,-0.524% [at 53.7 µM],–
CCN(CCN)c1cccc(C)c1,–,inactive
CC(=O)CCc1ccc(OC(C)=O)cc1,-0.357%,–
CC(C)(C)c1ccc(CCC=O)cc1,-1.33%,–
O=C1OCc2ccccc21,-1.9%,–
C=C(C)C(=O)OCCO,-23.2%,–
Cc1ccc(O)c(C(C)(C)C)c1,–,inactive
COc1cc(C=O)ccc1O,–,inactive
CCc1c(C(=O)NN2CCCCC2)nn(-c2ccc(Cl)cc2Cl)c1-c1ccc(Br)cc1,5.1%,–
c1ccc(OCc2ccc(CCCN3CCOCC3)cc2)cc1,-6.37% [at 53.7 µM],–
Cc1cccc(N(C)C(=S)Oc2ccc3ccccc3c2)c1,–,inactive
C=C(C)C(=O)OCC(CC)(COC(=O)C(=C)C)COC(=O)C(=C)C,–,inactive
CC(CO)(CO)C(=O)O,-10.7%,–
CCCCCC(C)=O,–,inactive
Cc1ccc(C)c(S(=O)(=O)O)c1,–,inactive
c1ccc2c(c1)ccc1cc3c(ccc4ccccc43)cc12,–,inactive
